Source: PubChem BioAssay (National Center for Advancing Translational Sciences (NCATS))
SNCA expr inh: reduces expression of the alpha-synuclein gene. HEK-293 SNCA-luciferase knock-in, luminescence, 24 h. Potency, µM (titrated, usually from 57.2 µM), inactives show at the highest dose activity change, negative = inhibition, usual class: inhibitors. 140,000 tested, 0.17% active;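 also: potency is read from the fitted curve at half-maximal effect; plate controls were DMSO cells for no effect and cell-free wells for full effect; nearly all actives have a fitted effect of over 45% in size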
IP6K1 inhibitor: blocks human inositol hexakisphosphate kinase 1; Q92551; IP6K1 kinase, ADP-Glo luminescence, 2 h; stronger effect = lower value; activity change, % (series mostly up to about 58 µM); 140,000 tested, 0.81% active; in the data active = activity change below about -25%
Target sequence (Q92551 whole entry, looked up): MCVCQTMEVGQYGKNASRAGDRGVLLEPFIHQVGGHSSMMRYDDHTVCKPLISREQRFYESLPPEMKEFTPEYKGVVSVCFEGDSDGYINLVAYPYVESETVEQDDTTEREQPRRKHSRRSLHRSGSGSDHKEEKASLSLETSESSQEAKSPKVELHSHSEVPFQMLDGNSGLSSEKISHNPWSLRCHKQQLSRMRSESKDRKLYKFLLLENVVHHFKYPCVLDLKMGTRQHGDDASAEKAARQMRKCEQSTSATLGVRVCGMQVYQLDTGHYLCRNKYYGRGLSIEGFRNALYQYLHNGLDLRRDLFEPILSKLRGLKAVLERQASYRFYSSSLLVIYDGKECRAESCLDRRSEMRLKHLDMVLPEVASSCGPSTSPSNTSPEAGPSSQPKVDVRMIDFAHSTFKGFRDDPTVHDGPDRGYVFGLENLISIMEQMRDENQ
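ADP-Glo luminescence measures ADP made by human IP6K1 during a 2 h RT reaction with ATP/IP6 (mix at 1.3 mM/130 uM); top library doses 57.5 and 19.1 uM final.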
GPT2 inhibitor: GPT2 alanine aminotransferase inhibition | Potency, µM (highest dose often 57.7 µM), without a hit: top-dose activity change, negative = inhibition, hits mostly inhibitors | Recombinant GPT2, coupled pyruvate oxidase/HRP Amplex Red fluorescence | 100,000 tested, 0.25% active | Q8TD30 | AID 1671188; also: potency is read from the fitted curve at half-maximal effect; nearly all actives have a fitted effect of over 60% in size
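Inhibition is scored from Amplex Red fluorescence generated when pyruvate oxidase and HRP act on pyruvate released by GPT2. Reactions contain 10ng/uL enzyme, 250uM a-KG and 2mM L-alanine and run 30 min at room temperature.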
SNCA viab count: reduces viability of HEK-293 SNCA reporter cells; 150,000 tested, 0.12% active; HEK-293-SNCA-luc viability, GF-AFC fluorescence, 24 h; Potency, µM (doses to about 57.1 µM), for the others: at the top dose activity change, negative = cytotoxicity, most hits filed as cytotoxic;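 also: potency is read from the fitted curve at half-maximal effect; 0% = DMSO-treated cells and -100% = medium-only wells without cells; nearly all actives have a fitted effect of over 30% in size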
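Cytotoxicity counterscreen: after 24 h compound treatment of genome-edited SNCA-luciferase HEK-293 cells, live-cell protease substrate GF-AFC read by fluorescence after 30 min; activity scaled between DMSO (0%) and medium-only (-100%), curves Hill-fitted.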
Active calls of the source: *; i = inactive; ? = inconclusive; . = no result given; ! = not active in a repeat; [ ] = remark or other dose. Compounds with a hit are over-represented: about 1.1% of the library has one in this group of screens. Unless noted, calls follow the shape of the dose curve; as a rule, active = well fitted curve in the direction sought with a large enough effect; inconclusive = small, poorly fitted or top-dose-only effect, or another doubt; inactive = no such curve, though single readings can be large; an effect the other way counts as inactive or inconclusive. Unless noted, % is scaled to controls: 0 for no effect and ±100 for the full control effect.

SMILES	SNCA expr inh	IP6K1 inhibitor	GPT2 inhibitor	SNCA viab count
CCN1C[C@H]2COc3ccc(C)cc3[C@H]2N(C(=O)CC2CCCC2)CCC1=O	.	4	.	.
C=C[C@H]1[C@H](O[C@@H]2O[C@H](CO)[C@@H](O)[C@H](O)[C@H]2O)OC=C(C(=O)OC)[C@H]1C[C@@H]1c2cc(O)c(O)cc2CCN1C(C)=O	.	-13	3.2µM*	18%[23.9 µM]
O=C(Nc1cccc(C(F)(F)F)c1)c1cc(-c2ccc(Cl)cc2)on1	2%	7	.	4%
CC1(COCC2CC2)COc2ccc(C(=O)Nc3ccc4[nH]ccc4c3)cc2N1 (stereo unspecified)	7.1µM*	-13	-8%[88.5 µM]	?
CCCCn1c(=O)c(C(=O)NCCCc2ccccc2)nc2cccnc21	5%	4	-22%	-10%
N#C/C(=C/c1ccccc1Cl)c1nc2ccccc2c(=O)[nH]1	12%	5	.	2%
CC(C)c1ccccc1Cc1cc(C(=O)Nc2ccc(S(=O)(=O)c3ccccc3C(C)(C)C)cc2)c(O)c(O)c1O	-13%	.	27µM*	4%
COc1ccc(C(=O)NC2CCCN(Cc3ccc(-c4cccc(OC)c4)cc3)C2)cc1 (stereo unspecified)	-6%	8	i	-27%
O=C(Nc1ccccc1F)NC1CCN(Cc2cccc(-c3ccc(F)c(F)c3)c2)CC1	.	7	.	.
Cc1cc(C)c(Nc2ncnc3c2cnn3C)c(C)c1	-3%	-1	.	4%
CC(C)[C@H](CO)Nc1nc(Nc2cccc(Cl)c2)c2ncn(C(C)C)c2n1	5%	.	-6%	24µM*
O=C(NC1CCCCCC1)c1ccc2oc(-c3ccncc3Cl)nc2c1	-1%[87.6 µM]	0	i	-19%[12.5 µM]
CS(=O)(=O)c1ncc(Cl)c(C(=O)N2CCN(c3cccc(Cl)c3)CC2)n1	?	-26*	.	?
CC(C)NC(=O)C1CCCN1c1nccc(Nc2ccccc2F)n1 (stereo unspecified)	-28%[87.6 µM]	-10	i	-20%[12.5 µM]
CNC(=O)C1CCCN1Cc1cccc(-c2ccc(C)c(Cl)c2)c1 (stereo unspecified)	.	16	.	.
FC(F)(F)c1cccc(Nc2nc3nonc3nc2Nc2ccc(Cl)cc2)c1	11µM*	4	.	?
CCN(CC)Cc1ccc2cc(COC(=O)Nc3ccc(C(=O)NO)cc3)ccc2c1	-9%	11	15µM*	?
CCCc1nc(C)c2c(=O)[nH]c(-c3cc(S(=O)(=O)N4CCN(CC)CC4)ccc3OCC)nn12	?	-13	?	27µM*!
NC(=O)C1CCCc2c1[nH]c1ccc(Cl)cc21 (stereo unspecified)	8.6µM*	.	-21%	?
CCOC(=O)c1c(C)n(-c2ccccc2)c2ccc(OC(=O)c3ccccc3NC(=O)C(C)(C)C)cc12	13µM*	-17	.	?
CCOC(=O)c1ccc(N2C(=O)c3n[nH]c(-c4cccs4)c3C2c2cccc(OC)c2)cc1 (stereo unspecified)	18µM*	-2	.	-21%
O=C(NCc1ccc(F)c(F)c1)c1cn2cc(-c3ccc(C(F)(F)F)cc3)sc2n1	-19%[87.6 µM]	2	i	7%[87.6 µM]
CCN1CCC(N2CCC(Oc3ccccc3-c3nc(-c4ccncc4)no3)C2)CC1 (stereo unspecified)	?	-23	i	14µM*
CN1C(=O)N[C@@H](Cc2c[nH]c3c(Cl)cccc23)C1=O	.	-4	i	-30%
CNC[C@H](O)c1ccc(O)c(O)c1	-2%	-14	14µM*!	-5%
SMILES	SNCA expr inh	IP6K1 inhibitor	GPT2 inhibitor	SNCA viab count
O=C(NC1CCN(c2ccnc3ccnn23)CC1)c1cc(F)ccc1Br	-14%[87.6 µM]	12	-1%[88.5 µM]	2%[87.6 µM]
COc1ccccc1N1CCN(c2nc3c(S(=O)(=O)c4ccc(C)c(C)c4)nnn3c3ccc(Cl)cc23)CC1	-3%	-28*	.	-5%
CC(C)NCC(O)c1ccc(O)c(O)c1 (stereo unspecified)	-24%	8	17µM*!	?
O=C(c1ccc2nnc(Cc3ccc(Cl)cc3)n2c1)N1CCOCC1	-17%	12	-8%	-20%[12.5 µM]
COc1ccccc1Nc1c2c(nc3ccc(NC(=O)c4cccc(OC)c4OC)cc13)CCCC2	?	7	.	16µM*
Cc1ccc(NC(=O)CCCn2nc(C)c3c(C)n(-c4ccccc4)nc3c2=O)cc1Cl	38%	20	.	10%
Cc1c(Cl)cccc1-n1ncc(C(=O)N2CCc3ccccc3C2)c1C1CCN(C(=O)OC(C)(C)C)CC1	22µM*	-15	.	4%
C=C[C@@]1(C)C=C2C(=O)C(O)=C3[C@](C)(C(=O)O)CC[C@@H]4C[C@]34[C@]2(O)C(=O)C1	.	30	?	18µM*
Cc1ccc(-c2cc(C(=O)NCc3cccnc3)c3c(c2)ncn3C)cn1	6%[87.6 µM]	10	i	9%[87.6 µM]
CC(C)c1ccc(CC(=O)N2CCCc3ncc(C(=O)Nc4cccnc4)cc32)cc1	1µM*	-22	i	?
CCN(CC)CCNC(=O)c1ccc2nc(-c3ccccc3)c(-c3ccc(CN4CCC(n5c(=O)[nH]c6ccccc65)CC4)cc3)nc2c1	?	-1	4%	15µM*!
CCn1c(=O)c2c(cc(C)n2C)n(CC(=O)Nc2c(C)cccc2C)c1=O	?	35	i	28µM*
Cc1nc(CC(=O)N2CC[C@@H](NC(=O)c3cnccn3)[C@H](O)C2)cs1	2%	-4	i	2%
O=C1COc2ccc(-c3ccncc3)nc2CN1Cc1ccc(C(F)(F)F)cc1	?	-9	-10%[88.5 µM]	0%[87.6 µM]
CC(=O)N(C)C1(c2ccccc2)CCN(CCC[C@]2(c3ccc(Cl)c(Cl)c3)CCCN(C(=O)c3ccccc3)C2)CC1	1.7µM*	-2	?	2.2µM*!
C[C@@]12CO[C@H](c3ccccc3)C[C@@H]1C[C@@H](N1CCN(CC3CC3)CC1)C2	.	-16	.	.
C[C@@H]1C[C@H]2O[C@@H]2/C=C\C=C\C(=O)Cc2c(Cl)c(O)cc(O)c2C(=O)O1	.	-27*	4%[17.1 µM]	-11%[12.5 µM]
COc1ccc(/C=C/C(=O)Nc2ccccc2C(=O)O)cc1OC	1.6µM*	8	-21%	2%
COc1ccc(Nc2ccnc(N3CCC(N[S+](=O)([O-])c4cccs4)CC3)n2)cc1	6%	7	i	?
Cc1nn(-c2ccccc2)c2c1C(C(C)C)N(C1CN(C(=O)c3ccc(Cl)cc3)C1)C2=O (stereo unspecified)	.	15	.	.
COc1cc(C)c(C(=O)NC2C(C)OC(OC3CCC(C)C4C3C=C(C)C3/C(C)=C\CC/C(C)=C/C5(C)C=C(C(=O)O)C(C)CC56OC(=O)/C(=C(\O)C34C)C6=O)C(O)C2(C)O)c(O)c1 (stereo unspecified)	.	-9	?	2%[12.5 µM]
O=C(Cc1c[nH]c2ncc(-c3cccc(O)c3)cc12)N1CCOCC1	?	-17	i	-20%[87.6 µM]
c1ccc(CN2CCCCC2c2nc(CCOCC3CCCC3)no2)nc1 (stereo unspecified)	22µM*	5	-6%	4%[12.5 µM]
CC[C@H]1CN2CCc3cc(OC)c(OC)cc3[C@H]2C[C@@H]1C[C@@H]1NCCc2cc(OC)c(OC)cc21	0.61µM*	.	4%	?
CCOc1ccccc1N1CC(c2nc3ccccc3n2CCOc2ccc(OC)cc2)CC1=O (stereo unspecified)	?	8	.	?
